# Rows were chosen to be rich in hits. Some 1.7% of all compounds tested hit in one or more screens of this group.
# CFTR F508del cor – CFTR F508del correction in bronchial cells. CFBE cells, YFP halide quenching; stimulated with forskolin plus potentiator P3; % fluorescence drop versus neutral controls. activity (quench increase), % at 7.58 µM. hit rate 0.36% among 350,000. AID 720511;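 active = mean added fluorescence quench of at least 8% versus neutral control, with both replicates also reaching 8%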;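 note: cells transiently co-express mutant CFTR-F508del with the halide-sensitive YFP; corrector assay measuring rescue of mutant channel to the surface after 24 h compound exposure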
# Vif inh – HIV Vif inhibition. HEK293T cells, Vif self-association by quenched fluorescence, imaging, 24 h. inhibition, % at 7.49 µM. hit rate 0.35% among 340,000. AID 602346; in the data active = inhibition above about 50%, passing the limit was not always enough
# FGF22 binding – shifts melting point of recombinant human FGF22; hit rate 1.5% among 340,000; activity (Tm shift, normalised), % at 9.99 µM; AID 651658; recombinant FGF22 thermal shift, SYPRO orange fluorescence; percent of sucrose octasulfate shift, DMSO zero;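 active = mean Tm shift, scaled 0 neutral to 100 positive control, at about 1.3% or above, every replicate too, limit read from the data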
# Target sequence (Q9HCT0 whole entry, looked up): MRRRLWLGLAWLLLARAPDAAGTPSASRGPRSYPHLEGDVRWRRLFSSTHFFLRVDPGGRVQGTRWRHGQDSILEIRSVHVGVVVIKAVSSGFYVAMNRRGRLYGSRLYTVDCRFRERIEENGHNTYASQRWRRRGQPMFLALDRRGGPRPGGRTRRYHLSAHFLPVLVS
# Numbers stand for hits; . = inactive; / = no result given.
SMILES,CFTR F508del cor,Vif inh,FGF22 binding
Cc1ccc(NS(=O)(=O)c2ccc3c(c2)NC(=O)C(C)C(=O)N3)c(Br)c1 (stereo not drawn),.,.,.
COc1nsnc1NS(=O)(=O)c1ccc(NC(=S)NC(=O)c2ccncc2)cc1,.,.,.
CO[C@H]1CN(C)C(=O)c2ccc(NS(C)(=O)=O)cc2OC[C@@H](C)N(CCC(F)(F)F)C[C@@H]1C,.,/,/
O=C(NCCCc1ccccc1)c1ccc(-n2cncn2)c([N+](=O)[O-])c1,.,.,.
COc1cc(NC(=O)COc2ccccc2)ccc1NC(=O)c1ccco1,.,66,.
O=C(NC[C@H]1N[C@H](CO)[C@@H]1c1ccc(-c2ccccc2F)cc1)c1ccccc1,.,/,.
C[C@H]1CN([C@@H](C)CO)C(=O)c2cc(NC(=O)CCC(F)(F)F)ccc2O[C@@H]1CN(C)CC1CC1,.,/,.
Cc1ccc(-c2cc(=O)c3cc(F)ccc3[nH]2)cc1,.,.,.
CN1C(=O)c2cc(NC(=O)C3CCCC3)ccc2OC[C@@H]2O[C@@H](CC(=O)Nc3ccccc3)CC[C@@H]21,.,/,.
CCCN1CNC(=S)N(c2ccccc2C)C1,.,.,43
Cc1noc(C)c1NC(=O)Nc1ccc2c(c1)C(=O)N([C@@H](C)CO)C[C@@H](C)[C@@H](CN(C)CC1CC1)OCCCC[C@@H](C)O2,.,/,.
C[C@@H]1CCCCO[C@H](CN(C)C(=O)Nc2cccc3ccccc23)[C@H](C)CN([C@@H](C)CO)C(=O)c2cc(NC(=O)Nc3ccc(F)cc3)ccc2O1,.,/,.
C[C@@H]1CCCCO[C@@H](CN(C)C(=O)Cc2ccccc2)[C@H](C)CN([C@H](C)CO)C(=O)c2cc(NS(=O)(=O)c3ccc(F)cc3)ccc2O1,.,/,.
Cc1noc(C)c1S(=O)(=O)Nc1ccc2c(c1)CC(=O)N([C@H](C)CO)C[C@@H](C)[C@H](CN(C)Cc1ccc(C(=O)O)cc1)O2,.,/,.
C/C=C/c1ccc([C@@H]2[C@@H](CO)N(C(C)=O)[C@H]2CNC(=O)CC2CC2)cc1,.,/,.
Fc1ccc(-c2ncc3ccccn23)cc1,.,.,.
COc1cccc(C2(O)CC(C(F)(F)F)=NN2C(=O)c2ccccn2)c1 (stereo not drawn),.,.,43
N#Cc1c(-c2ccccc2)cc(C2CC2)nc1SCC(=O)O,/,.,.
Cc1cccc(OCc2nnc(SC(C)C(=O)O)n2Cc2ccccc2)c1 (stereo not drawn),.,.,43.3
O=c1[nH]c(=O)n(-c2ccc(F)cc2)c2c1C(C(F)(F)F)(C(F)(F)F)N=C(c1ccc(F)cc1)N2,.,.,1.9
COc1ccccc1CC(NC(C)=O)C(=O)NC1CCN(C(=O)c2ccc([N+](=O)[O-])cc2)CC1 (stereo not drawn),.,.,44
Cc1ccc(C(=O)c2sc3c(c2N)c(=O)[nH]c(=O)n3CCc2ccccc2)cc1,/,.,/
O=C(NNC1CC(=O)N(c2cccc(Cl)c2)C1=O)c1cccs1 (stereo not drawn),/,52.5,/
CC(=O)c1sc2nc(CSc3nncn3C)[nH]c(=O)c2c1C,.,.,44
NC(=O)c1sc(=S)n(-c2ccc(Br)cc2)c1N,.,.,.
SMILES,CFTR F508del cor,Vif inh,FGF22 binding
COc1ccc(-c2ccc(NC(=O)c3ccco3)cc2)nn1,.,.,1.8
C[C@@H]1CN([C@@H](C)CO)C(=O)c2cc(NC(=O)Nc3cccc4ccccc34)ccc2O[C@H]1CN(C)S(=O)(=O)c1ccccc1,.,/,.
CCOC(=O)c1c(C)[n+]([O-])c2ccc3c(non3O)c12,.,.,44
CCOc1ccc(N(CC(=O)NCCSc2ccccn2)S(C)(=O)=O)cc1,/,.,/
CS(=O)(=O)N(CC(=O)NCC1CCCO1)c1cccc(Cl)c1 (stereo not drawn),.,.,44
CCc1nc2ccccc2c(C(=O)O)c1C,/,.,/
CC(C)(C)c1ccc(OCCNC(=O)Cc2ccc(F)cc2)cc1,/,.,1.6
Fc1ccc(-c2nnc3ccccn23)cc1,.,.,43
O=C(N/N=C\c1cc(Br)ccc1O)c1ccc(S(=O)(=O)N2CCCCC2)cc1,17,/,.
Cc1[nH]c(=O)nc(NN=Cc2ccc(Cl)cc2)c1C(=O)Nc1ccc(Cl)cc1,.,.,43
COc1cccc2c1C(=N)c1c(O)c3c(c(O)c1C2=O)CC(O)(C(C)=O)CC3OC1CC(N)C(O)C(C)O1 (stereo not drawn),/,.,/
Cc1ccc(NC(=O)CC(NCC2CCCO2)C(=O)O)cc1C (stereo not drawn),/,.,43
Nc1nc(SCC(=O)NCc2ccccc2)[nH]c(=O)c1NC(=O)c1ccccc1F,/,.,/
COc1ccc(CNc2nn3c(-c4cccc(C(=O)N(C)C)c4)cnc3s2)cc1,.,.,.
Cc1ccc(S(=O)(=O)NC2=NCCCCC2)cc1,.,.,43.1
c1cc2c3c(cccc3c1)C(N1CCCCCC1)=N2,/,.,/
O=C1CC(c2ccc(F)cc2)CC2=C1C=Nc1ccccc1N2 (stereo not drawn),.,.,.
COc1ccc(NC(=O)Nc2ccc3c(c2)CC(=O)N([C@@H](C)CO)C[C@@H](C)[C@@H](CN(C)S(=O)(=O)c2ccc(OC)cc2)O3)cc1,.,/,.
CO[C@@H]1CN(C)C(=O)c2ccc(NC(=O)C3CC3)cc2OC[C@@H](C)N(C(=O)c2ccncc2)C[C@H]1C,.,/,.
COc1ccc(S(=O)(=O)N(C)C[C@@H]2Oc3ccc(NC(=O)C4CCCCC4)cc3CC(=O)N([C@@H](C)CO)C[C@H]2C)cc1,.,/,.
Cc1ccc(S(=O)(=O)N(C)C[C@@H]2OCCCC[C@@H](C)Oc3ccc(NC(=O)Nc4cccc5ccccc45)cc3C(=O)N([C@H](C)CO)C[C@H]2C)cc1,.,/,.
COc1ccc(CCNC(=O)CCc2ccc(S(=O)(=O)NC(C)C)cc2)cc1OC,/,.,/
CC(=O)c1c(O)cc(C)n(-c2ccc(F)cc2)c1=O,.,.,44
C[C@H]1CN([C@@H](C)CO)C(=O)c2cccc(NS(=O)(=O)c3ccccc3)c2O[C@@H]1CN(C)C(=O)Nc1ccccc1,.,/,.
COc1ccc(-c2cc(C(F)(F)F)nc(S(=O)(=O)CCCC(=O)Nc3cccnc3Cl)n2)cc1OC,.,115,.
SMILES,CFTR F508del cor,Vif inh,FGF22 binding
O=C(Nc1ccc(Cl)c(Cl)c1)Nc1ccccc1NS(=O)(=O)c1cccs1,.,.,1.7
C[C@@H]1CN([C@@H](C)CO)C(=O)c2cc(NC(=O)Nc3ccc(C(F)(F)F)cc3)ccc2O[C@H]1CN(C)S(=O)(=O)c1ccc(Cl)cc1,.,/,.
C[C@H]1CN([C@@H](C)CO)C(=O)c2cccc(NS(C)(=O)=O)c2O[C@H]1CN(C)C(=O)Nc1cccc2ccccc12,.,/,.
COc1ccc(C2CC(c3ccccc3)=NN2S(=O)(=O)c2ccccc2)cc1 (stereo not drawn),.,.,.
CCOC(=O)COn1c(=O)c(-c2ccc(OC)cc2)[n+]([O-])c2ccccc21,.,.,.
C[C@H](CO)N1C[C@H](C)[C@H](CN(C)C(=O)C2CCCCC2)OCCCC[C@H](C)Oc2ccc(N(C)C)cc2C1=O,.,/,.
CN(CC(=O)Nc1cccc(F)c1)C(=O)c1cn(-c2ccccc2)nc1-c1cccs1,.,.,.
